Results: PubChem BioAssay (NCI)
This is part of a sample that, as a whole, favours compounds with a hit. Of some 83,000 tested, about 20% had one in any assay.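 Interpretation: 100, growth as untreated; towards 0, rising growth inhibition; 0, no net growth; 0 to -100, cell death. Compounds scoring below 10 were considered active.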 Unmarked numbers belong to inactive results. Calls of active or inactive are those of the source.

Legend:
Test in all cases: NCI-60 one-dose screen, 48 h (100 = growth as untreated, 0 = no growth, -100 = all killed)
Details in all cases: 10 µM
DU-145 prostate = test system: DU-145 prostate
K-562 leukemia = test system: K-562 leukemia
MALME-3M melanoma = test system: MALME-3M melanoma
MDA-MB-231 breast = test system: MDA-MB-231 breast
RXF 393 renal = test system: RXF 393 renal
SF-268 CNS = test system: SF-268 CNS
SF-295 CNS = test system: SF-295 CNS
SF-539 CNS = test system: SF-539 CNS
UACC-257 melanoma = test system: UACC-257 melanoma
M14 melanoma = test system: M14 melanoma
HCT-15 colon = test system: HCT-15 colon
HT29 colon = test system: HT29 colon
SNB-75 CNS = test system: SNB-75 CNS
SNB-19 CNS = test system: SNB-19 CNS
U251 CNS = test system: U251 CNS
PC-3 prostate = test system: PC-3 prostate
SK-MEL-5 melanoma = test system: SK-MEL-5 melanoma
UACC-62 melanoma = test system: UACC-62 melanoma
LOX IMVI melanoma = test system: LOX IMVI melanoma
SK-MEL-28 melanoma = test system: SK-MEL-28 melanoma

SMILES	growth (DU-145 prostate)	growth (K-562 leukemia)	growth (MALME-3M melanoma)	growth (MDA-MB-231 breast)	growth (RXF 393 renal)	growth (SF-268 CNS)	growth (SF-295 CNS)	growth (SF-539 CNS)	growth (UACC-257 melanoma)	growth (M14 melanoma)	growth (HCT-15 colon)	growth (HT29 colon)	growth (SNB-75 CNS)	growth (SNB-19 CNS)	growth (U251 CNS)	growth (PC-3 prostate)	growth (SK-MEL-5 melanoma)	growth (UACC-62 melanoma)	growth (LOX IMVI melanoma)	growth (SK-MEL-28 melanoma)
CCn1c(SC/C(=N/O)c2ccccc2)nnc1-c1ccccc1	107%	86%	98.6%	94.6%	117%	108%	109%	93.7%	104%	109%	101%	104%	87.8%	98.9%	102%	81.2%	100%	86.2%	104%	106%
COC1OC(COS(=O)OC)C(O)C(O)C1OS(=O)OC (stereo not given)	99.5%	102%	97.1%	103%	111%	103%	103%	98.3%	99.5%	96.6%	96.5%	103%	105%	103%	99.3%	100%	104%	107%	100%	110%
CCOC(=O)c1cc(C(=O)c2ccc(OC)c(OC)c2)n2ccncc12	102%	87.5%	112%	91.4%	106%	109%	102%	99.3%	102%	102%	89.9%	84.6%	104%	98%	105%	80.6%	89.4%	94%	77.7%	115%
COc1cc(C)ccc1Oc1nc(Nc2ccc(N3CCOCC3)cc2)ncc1NC(=O)Nc1cc(C(F)(F)F)cc(C(F)(F)F)c1	23.3%	40.3%	108%	51.5%	-27.6% (active)	49.7%	60.2%	65.6%	84.3%	73%	66.6%	63.8%	65.9%	61.4%	53.1%	38.1%	82.6%	82.6%	47.1%	94%
CS(=O)(=O)c1nccc(-c2c(-c3cccc(OCc4ccccc4)c3)nc3sccn23)n1	-59.6% (active)	47.1%	58.7%	61.4%	90.7%	97%	101%	90%	27.8%	72.3%	49.4%	77.9%	97.5%	88.6%	89.1%	66.2%	0.137% (active)	62.4%	28.6%	77.1%
COc1cccc2ccc(CC(O)(c3ccccc3)c3ccccc3)nc12	98.1%	91.9%	101%	85%	108%	93.7%	86.4%	103%	95.5%	94.3%	54.7%	91.8%	74.6%	96.6%	97%	79%	87%	86.2%	92.4%	106%
CN(C)CCCOc1ccc(OCCCN(C)C)c2c1C(=O)c1ccccc1C2=O	4.83% (active)	7.12% (active)	-43% (active)	-20.5% (active)	-9.08% (active)	-4.36% (active)	14.4%	-1.42% (active)	5.21% (active)	1.61% (active)	91.5%	-20.6% (active)	-20.6% (active)	7.81% (active)	5.27% (active)	11%	10.5%	-46.4% (active)	-13.2% (active)	-4.67% (active)
C=CCN(CC=C)C(=O)[C@H](CC)[C@@H]1CC[C@@H](C)[C@@H]([C@H](C)[C@@H](O)[C@@H](C)C(=O)[C@H](CC)C2O[C@]3(C=CC(=O)[C@]4(CC[C@@](C)([C@H]5CC[C@](O)(CC)[C@H](C)O5)O4)O3)[C@H](C)C[C@@H]2C)O1 (stereo not given in full)	74.8%	18.7%	-25.1% (active)	23.1%	21.4%	58.9%	5.69% (active)	53.2%	20.6%	17.3%	11.5%	16.7%	38.7%	23.8%	30.5%	14.7%	-12.3% (active)	10.7%	36.9%	19.8%
NS(=O)(=O)Oc1ccc(NC(=O)C2CCCCCC2)cc1	117%	96.1%	102%	103%	116%	98.5%	99%	98.3%	100%	108%	100%	108%	96.1%	101%	100%	96.5%	101%	99.7%	98.8%	104%
CC(C)N(CCOc1ccc(-c2nc3sccn3c2-c2ccnc(S(C)(=O)=O)n2)cc1)C(C)C	99.9%	62.9%	102%	75.4%	93.2%	96.3%	108%	95.4%	78.4%	112%	92.8%	60.3%	83.5%	107%	91.4%	62.5%	39.2%	83.9%	72.7%	104%
CCOS(=O)(=O)c1c(C(C)C)cc(C(C)C)cc1C(C)C	103%	92.8%	89.6%	99.5%	108%	100%	98.9%	99.4%	105%	92.8%	97.2%	112%	96.8%	103%	98.6%	96%	100%	98.4%	101%	96.5%
Cc1n[nH]c(C)c1N=Nc1cccc2c1C(=O)c1ccccc1C2=O	101%	85.6%	124%	82.4%	87.6%	96.5%	99.4%	90.3%	111%	106%	78.4%	96.8%	95.1%	93.1%	92.4%	90.5%	93.1%	89.5%	69.8%	113%
C=CCn1c(SCC(=O)Nc2ccc(C(=O)/C=C/c3cc(OC)c(OC)c(OC)c3)cc2)nnc1-c1cc(-c2ccc(Cl)cc2)nc2ccccc12	95.3%	75.9%	97.8%	75%	59.4%	90.9%	98%	84.3%	102%	95.5%	59.5%	74.7%	68.8%	84.1%	86.3%	71.7%	91%	84.2%	75.5%	100%
Cn1cnc([N+](=O)[O-])c1/C=C1\Oc2ccc(Br)cc2C1=O	91.9%	67.1%	96.2%	91.8%	102%	90%	87.6%	104%	84.8%	95.4%	70.4%	83.8%	88.1%	90.1%	101%	81.5%	91.2%	96.6%	72.8%	97.4%
CCCC1(CN2c3ccccc3Sc3ccc(Cl)cc32)CCN(CC)C1 (stereo not given)	-32.3% (active)	-61.9% (active)	-61.5% (active)	-28.4% (active)	-33.7% (active)	25.9%	-89.4% (active)	-7.27% (active)	4.91% (active)	-93.2% (active)	3.6% (active)	-68% (active)	1.99% (active)	-36.3% (active)	-92% (active)	5.75% (active)	-95.9% (active)	-21.4% (active)	-100% (active)	-67.8% (active)
